These results are taken from the supplement of paper PMC4466140.

The first assay deals with CaNbp2. Kind of assay: SPOT peptide array binding signal intensity (averaged, normalized) (arbitrary units (background-subtracted, floor 0; scale differs between SH3 domains)); higher = stronger binding of the SH3 domain to the peptide. In short, it runs like this:
(§1)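 Spot intensities were captured after detection with anti-GST antibody, an HRP-linked anti-mouse secondary and luminol, and quantified with Genespotter. The probes were GST-fused SH3 domains from four yeast species, produced in E. coli BL21(DE3), purified on glutathione Sepharose and incubated at 10 μg/ml overnight at 4°C on cellulose-bound synthetic 15-mer peptides with cysteines replaced by serines. Binding signal is the normalized, background-subtracted spot intensity averaged over replicates, and its arbitrary units differ between domains.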
For the molecule VLRFLGFPLPIFEKG, the “SPOT peptide array binding signal intensity” value stood at 129.

Another assay addresses CaRvs167. The description is as above. The essentials:
as §1
Regarding VLRFLGFPLPIFEKG, the “SPOT peptide array binding signal intensity” value is 8.5.

The next assay concerns the target CaRvs167-3. The description is as above. The essentials:
as §1
Regarding VLRFLGFPLPIFEKG, the “SPOT peptide array binding signal intensity” value is 22.2.

The target of a further assay is CaSho1. The assay is described as above. In short, it runs like this:
as §1
Regarding VLRFLGFPLPIFEKG, the “SPOT peptide array binding signal intensity” value was determined as 496.

A further assay addresses CaSla1-D1-D2. Described as above. In short, it runs like this: as §1
Regarding VLRFLGFPLPIFEKG, the “SPOT peptide array binding signal intensity” value is 4.

The next assay addresses CaSla1-D3. Described as above. The essentials:
as §1
In the case of VLRFLGFPLPIFEKG, the “SPOT peptide array binding signal intensity” value came to 4.

In a further assay the target is ScAbp1. The description is as above. In short, it runs like this: as §1
Regarding VLRFLGFPLPIFEKG, the “SPOT peptide array binding signal intensity” value worked out at 1.5.

The target in a further assay is ScBbc1. Described as above. In short, it runs like this:
as §1
Turning to VLRFLGFPLPIFEKG, the “SPOT peptide array binding signal intensity” value was found to be 1.5.

The target of another assay is ScBem1-D1. The description is as above. In short, it runs like this:
as §1
For VLRFLGFPLPIFEKG, the “SPOT peptide array binding signal intensity” value is 11.5.

Another assay deals with ScBzz1-D1. Described as above. The essentials:
as §1
Turning to VLRFLGFPLPIFEKG, the “SPOT peptide array binding signal intensity” value is 24.

Another assay has as its target ScBzz1-D2. The description is as above. The essentials: as §1
Regarding VLRFLGFPLPIFEKG, the “SPOT peptide array binding signal intensity” value stood at 14.

For another assay, the target named is ScCyk3. Described as above. In short, it runs like this:
as §1
For VLRFLGFPLPIFEKG, the “SPOT peptide array binding signal intensity” value worked out at 80.5.

For another assay, the target named is ScFus1. The assay is described as above. In short, it runs like this: as §1
Turning to VLRFLGFPLPIFEKG, the “SPOT peptide array binding signal intensity” value worked out at 404.

Another assay has as its target ScHof1. The assay is described as above. In short, it runs like this: as §1
As for VLRFLGFPLPIFEKG, the “SPOT peptide array binding signal intensity” value was at most 0.

The next assay addresses ScHse1. The assay is described as above. In short, it runs like this: as §1
For the molecule VLRFLGFPLPIFEKG, the “SPOT peptide array binding signal intensity” value is 2000.

In the next assay the target is ScLsb1. The assay is described as above. The essentials: as §1
Take VLRFLGFPLPIFEKG: the “SPOT peptide array binding signal intensity” value is at most 0.

A further assay addresses ScLsb2. Described as above. The essentials:
as §1
With VLRFLGFPLPIFEKG, the “SPOT peptide array binding signal intensity” value was at most 0.

The target in the next assay is ScLsb3. The description is as above. The essentials: as §1
Take VLRFLGFPLPIFEKG: the “SPOT peptide array binding signal intensity” value was at most 0.

For the next assay, the target named is ScLsb4. The assay is described as above. The essentials: as §1
VLRFLGFPLPIFEKG: the “SPOT peptide array binding signal intensity” value is at most 0.

The target of the next assay is ScMyo3. Described as above. In short, it runs like this: as §1
Regarding VLRFLGFPLPIFEKG, the “SPOT peptide array binding signal intensity” value stood at 0.5.

In another assay the target is ScMyo5. Described as above. The essentials:
as §1
Regarding VLRFLGFPLPIFEKG, the “SPOT peptide array binding signal intensity” value is at most 0.

In the next assay the target is ScNbp2. Described as above. In short, it runs like this: as §1
On to VLRFLGFPLPIFEKG, for which the “SPOT peptide array binding signal intensity” value worked out at 19.
